From ChEMBL document CHEMBL3988442, “University of Dundee, Small-Polar-MMV Screening Library” (2021)
For some assays here: Results with a measured potency or affinity are listed apart.

What was measured:
Set-up in all cases: scale not given: direction of the effect not stated beside the values
[1] = biological target: Protein translocase subunit SecA (Escherichia coli (strain K12)) (UniProt P10408); assay: Assay to Identify E. coli SecA ATPase Inhibitors; type: functional; settings: 30 µM
[2] = biological target: T1, Ubiquitin-activating enzyme e1, putative (Leishmania donovani (strain BPK282A1)) (UniProt E9BSI1); assay: Leishmania donovani Ubiquitin Activating Enzyme (LdE1); type: functional; settings: 30 µM
T1 sequence (whole entry): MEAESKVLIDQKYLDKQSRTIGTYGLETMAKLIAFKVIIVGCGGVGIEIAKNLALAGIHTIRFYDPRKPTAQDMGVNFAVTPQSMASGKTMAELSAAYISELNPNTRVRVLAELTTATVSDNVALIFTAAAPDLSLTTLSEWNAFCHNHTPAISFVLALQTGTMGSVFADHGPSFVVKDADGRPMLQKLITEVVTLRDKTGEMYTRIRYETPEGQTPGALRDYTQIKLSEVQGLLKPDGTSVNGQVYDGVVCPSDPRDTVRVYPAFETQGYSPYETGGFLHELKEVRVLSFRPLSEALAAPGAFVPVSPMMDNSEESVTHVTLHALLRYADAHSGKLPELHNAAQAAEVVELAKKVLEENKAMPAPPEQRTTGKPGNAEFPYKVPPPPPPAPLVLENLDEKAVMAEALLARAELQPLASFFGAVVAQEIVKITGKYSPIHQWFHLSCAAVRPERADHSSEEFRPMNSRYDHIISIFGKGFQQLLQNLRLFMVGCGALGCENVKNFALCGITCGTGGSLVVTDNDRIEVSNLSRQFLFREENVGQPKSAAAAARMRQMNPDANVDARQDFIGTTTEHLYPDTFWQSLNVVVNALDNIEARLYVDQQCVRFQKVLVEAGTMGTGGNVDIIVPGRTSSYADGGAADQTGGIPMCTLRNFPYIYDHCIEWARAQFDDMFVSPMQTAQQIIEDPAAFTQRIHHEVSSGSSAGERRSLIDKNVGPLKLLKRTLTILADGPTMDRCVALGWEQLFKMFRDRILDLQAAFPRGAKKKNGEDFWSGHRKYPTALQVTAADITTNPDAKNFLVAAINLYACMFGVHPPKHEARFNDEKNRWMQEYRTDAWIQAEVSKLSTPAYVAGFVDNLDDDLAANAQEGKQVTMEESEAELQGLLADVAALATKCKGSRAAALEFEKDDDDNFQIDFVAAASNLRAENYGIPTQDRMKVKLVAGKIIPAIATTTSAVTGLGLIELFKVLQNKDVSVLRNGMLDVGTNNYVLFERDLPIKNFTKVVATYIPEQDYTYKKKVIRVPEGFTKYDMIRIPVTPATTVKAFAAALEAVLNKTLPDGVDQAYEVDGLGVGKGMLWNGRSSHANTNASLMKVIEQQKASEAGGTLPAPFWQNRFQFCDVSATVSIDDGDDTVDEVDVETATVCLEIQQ

[3] = biological target: Sialic acid-binding Ig-like lectin 9 (Homo sapiens) (UniProt Q9Y336); assay: Hs-Siglec9 ALPHAscreen SOP 20170721; settings: 10 µM
Trypanosoma cruzi = assay: Trypanosoma cruzi phosphomannomutase and mannose-1-phosphate guanylyltransferase assay; type: functional; settings: 10 µM
[4] = biological target: T2, Arginase-2, mitochondrial (Homo sapiens) (UniProt P78540); assay: in vitro enzyme assay to detect the production of urea directly proportional to the activity of Arginase II; type: functional; settings: 33.3 µM; further: in the data most compounds retested in dose-response had high values
T2 sequence (whole entry): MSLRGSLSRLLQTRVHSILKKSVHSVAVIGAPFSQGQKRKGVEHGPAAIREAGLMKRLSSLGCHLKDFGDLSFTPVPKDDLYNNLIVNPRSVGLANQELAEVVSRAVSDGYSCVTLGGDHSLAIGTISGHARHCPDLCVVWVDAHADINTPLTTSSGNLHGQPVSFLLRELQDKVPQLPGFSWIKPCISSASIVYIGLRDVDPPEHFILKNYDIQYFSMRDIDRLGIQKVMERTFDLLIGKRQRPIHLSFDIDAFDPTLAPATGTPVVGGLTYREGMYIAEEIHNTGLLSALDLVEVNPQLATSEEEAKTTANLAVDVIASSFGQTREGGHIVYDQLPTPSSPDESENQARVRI

[5] = biological target: T3, Proteasome subunit beta (Trypanosoma cruzi) (UniProt O96673); assay: Trypanosoma cruzi proteasome chymotrypsin-like activity (TcProtChymo) assay.; further: in the data most compounds retested in dose-response had high values; type: functional; settings: 9.37 µM
T3 sequence (whole entry): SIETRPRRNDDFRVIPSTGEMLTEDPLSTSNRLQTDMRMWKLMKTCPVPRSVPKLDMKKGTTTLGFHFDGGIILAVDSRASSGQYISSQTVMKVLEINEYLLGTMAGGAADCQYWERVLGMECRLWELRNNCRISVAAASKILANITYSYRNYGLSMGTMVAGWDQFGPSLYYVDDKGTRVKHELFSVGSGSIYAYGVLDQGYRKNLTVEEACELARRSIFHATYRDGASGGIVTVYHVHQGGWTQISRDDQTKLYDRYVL

Homo sapiens = species: Homo sapiens; assay: To identify inhibition of the IFN signalling (Jak-Stat) pathway via expression of an eGFP reporter gene under the control of an IFN-stimulated response element (ISRE) containing MxA promoter.; type: functional; settings: 30 µM
[6] = biological target: T4, Tyrosyl-tRNA synthetase, putative (Trypanosoma cruzi (strain CL Brener)) (UniProt Q4DSP6); assay: Trypanosoma cruzi tyrosyl tRNA synthetase (TcYRS) _High Tyrosine SOP; type: functional; settings: 30 µM; further: in the data most compounds retested in dose-response had high values
T4 sequence (whole entry): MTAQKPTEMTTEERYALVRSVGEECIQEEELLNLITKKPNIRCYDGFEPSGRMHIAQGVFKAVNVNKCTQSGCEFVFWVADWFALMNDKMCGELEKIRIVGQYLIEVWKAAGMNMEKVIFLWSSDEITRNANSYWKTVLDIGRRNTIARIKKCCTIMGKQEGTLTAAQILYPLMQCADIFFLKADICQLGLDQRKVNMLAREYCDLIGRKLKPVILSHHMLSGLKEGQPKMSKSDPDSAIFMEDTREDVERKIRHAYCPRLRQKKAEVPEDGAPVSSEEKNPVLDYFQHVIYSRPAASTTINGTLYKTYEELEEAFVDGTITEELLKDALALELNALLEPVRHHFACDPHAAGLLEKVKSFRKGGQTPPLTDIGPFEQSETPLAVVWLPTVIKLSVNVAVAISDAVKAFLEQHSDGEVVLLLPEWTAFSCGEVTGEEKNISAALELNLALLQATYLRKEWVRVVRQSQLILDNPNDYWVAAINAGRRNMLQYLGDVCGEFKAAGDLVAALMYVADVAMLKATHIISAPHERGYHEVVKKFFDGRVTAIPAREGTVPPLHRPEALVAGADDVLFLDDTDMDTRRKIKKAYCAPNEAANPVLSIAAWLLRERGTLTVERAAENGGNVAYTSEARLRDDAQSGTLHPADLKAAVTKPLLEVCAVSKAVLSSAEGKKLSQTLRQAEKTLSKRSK

[7] = biological target: T4, Tyrosyl-tRNA synthetase, putative (Trypanosoma cruzi (strain CL Brener)); assay: Trypanosoma cruzi tyrosyl tRNA synthetase (TcYRS) SOP; type: functional; settings: 30 µM
[8] = biological target: Chromo domain-containing protein 1 (Saccharomyces cerevisiae (strain ATCC 204508 / S288c) (Baker's yeast)) (UniProt P32657); assay: ScCHD-1 Enzyme Inhibition Assay; type: functional; settings: 30 µM; further: in the data most compounds retested in dose-response had high values
Chain of Chromo domain-containing protein 1 (Saccharomyces cerevisiae (strain ATCC 204508 / S288c) (Baker's yeast)) (P32657 whole entry, the tested form may be a part): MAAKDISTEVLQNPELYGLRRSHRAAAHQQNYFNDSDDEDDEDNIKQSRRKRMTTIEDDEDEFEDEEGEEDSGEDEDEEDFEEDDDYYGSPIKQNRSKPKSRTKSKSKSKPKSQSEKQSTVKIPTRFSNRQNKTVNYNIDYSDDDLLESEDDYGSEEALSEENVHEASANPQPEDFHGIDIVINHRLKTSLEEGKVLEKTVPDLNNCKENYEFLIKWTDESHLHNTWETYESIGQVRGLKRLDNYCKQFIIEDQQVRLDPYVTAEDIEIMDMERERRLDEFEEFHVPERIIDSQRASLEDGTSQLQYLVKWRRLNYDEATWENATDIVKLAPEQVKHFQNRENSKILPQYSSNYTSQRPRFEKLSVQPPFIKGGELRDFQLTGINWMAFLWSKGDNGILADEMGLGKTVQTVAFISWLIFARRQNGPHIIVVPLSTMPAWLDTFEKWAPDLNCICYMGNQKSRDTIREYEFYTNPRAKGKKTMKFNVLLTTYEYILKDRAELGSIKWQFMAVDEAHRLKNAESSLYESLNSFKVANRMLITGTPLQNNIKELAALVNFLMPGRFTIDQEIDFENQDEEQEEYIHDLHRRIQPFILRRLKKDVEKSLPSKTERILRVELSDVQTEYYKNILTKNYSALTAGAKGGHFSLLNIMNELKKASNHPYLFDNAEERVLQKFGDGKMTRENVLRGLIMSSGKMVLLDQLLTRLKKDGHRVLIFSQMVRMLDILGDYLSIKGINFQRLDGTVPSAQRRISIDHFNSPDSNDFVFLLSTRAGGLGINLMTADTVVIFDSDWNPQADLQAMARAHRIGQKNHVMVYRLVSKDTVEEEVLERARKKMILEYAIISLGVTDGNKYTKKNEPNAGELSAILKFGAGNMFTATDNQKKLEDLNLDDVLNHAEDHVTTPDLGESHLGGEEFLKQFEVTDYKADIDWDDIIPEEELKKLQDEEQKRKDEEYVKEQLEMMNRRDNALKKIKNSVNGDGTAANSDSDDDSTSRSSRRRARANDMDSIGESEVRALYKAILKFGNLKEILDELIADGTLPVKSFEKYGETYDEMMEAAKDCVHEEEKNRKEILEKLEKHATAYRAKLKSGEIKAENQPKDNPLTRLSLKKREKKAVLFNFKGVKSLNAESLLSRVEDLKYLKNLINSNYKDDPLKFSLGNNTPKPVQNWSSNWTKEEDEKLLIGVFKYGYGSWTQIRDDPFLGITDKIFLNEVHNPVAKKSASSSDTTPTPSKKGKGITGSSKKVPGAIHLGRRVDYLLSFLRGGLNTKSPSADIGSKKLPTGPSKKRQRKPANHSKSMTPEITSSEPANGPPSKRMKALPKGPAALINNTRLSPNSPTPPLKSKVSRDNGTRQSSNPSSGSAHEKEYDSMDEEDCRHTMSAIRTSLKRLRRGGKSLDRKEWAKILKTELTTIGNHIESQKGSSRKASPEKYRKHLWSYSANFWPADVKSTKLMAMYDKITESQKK

Chain of Protein translocase subunit SecA (Escherichia coli (strain K12)) (P10408 whole entry): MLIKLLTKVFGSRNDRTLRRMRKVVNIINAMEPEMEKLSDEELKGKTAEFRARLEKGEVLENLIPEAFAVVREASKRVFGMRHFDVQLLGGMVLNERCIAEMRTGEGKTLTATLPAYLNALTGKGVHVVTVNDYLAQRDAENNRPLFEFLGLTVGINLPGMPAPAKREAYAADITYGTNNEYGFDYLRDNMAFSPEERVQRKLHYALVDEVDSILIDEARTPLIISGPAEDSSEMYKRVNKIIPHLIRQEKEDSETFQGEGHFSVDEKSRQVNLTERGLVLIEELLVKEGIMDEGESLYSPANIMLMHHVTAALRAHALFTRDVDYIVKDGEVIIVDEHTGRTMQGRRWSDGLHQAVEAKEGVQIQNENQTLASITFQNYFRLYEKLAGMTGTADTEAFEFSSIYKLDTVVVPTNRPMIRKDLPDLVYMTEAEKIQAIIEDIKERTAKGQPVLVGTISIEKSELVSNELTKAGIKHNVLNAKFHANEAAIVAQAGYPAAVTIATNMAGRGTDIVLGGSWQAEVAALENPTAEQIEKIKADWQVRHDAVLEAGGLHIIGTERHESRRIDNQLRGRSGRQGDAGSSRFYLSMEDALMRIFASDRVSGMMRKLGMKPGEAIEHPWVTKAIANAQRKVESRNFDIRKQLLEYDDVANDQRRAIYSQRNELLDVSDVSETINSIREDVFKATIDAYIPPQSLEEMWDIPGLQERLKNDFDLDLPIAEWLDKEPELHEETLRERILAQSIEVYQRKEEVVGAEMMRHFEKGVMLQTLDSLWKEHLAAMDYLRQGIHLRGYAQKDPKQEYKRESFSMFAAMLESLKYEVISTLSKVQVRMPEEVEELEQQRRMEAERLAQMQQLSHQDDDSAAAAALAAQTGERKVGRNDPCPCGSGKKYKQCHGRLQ
Chain of Sialic acid-binding Ig-like lectin 9 (Homo sapiens) (Q9Y336 whole entry): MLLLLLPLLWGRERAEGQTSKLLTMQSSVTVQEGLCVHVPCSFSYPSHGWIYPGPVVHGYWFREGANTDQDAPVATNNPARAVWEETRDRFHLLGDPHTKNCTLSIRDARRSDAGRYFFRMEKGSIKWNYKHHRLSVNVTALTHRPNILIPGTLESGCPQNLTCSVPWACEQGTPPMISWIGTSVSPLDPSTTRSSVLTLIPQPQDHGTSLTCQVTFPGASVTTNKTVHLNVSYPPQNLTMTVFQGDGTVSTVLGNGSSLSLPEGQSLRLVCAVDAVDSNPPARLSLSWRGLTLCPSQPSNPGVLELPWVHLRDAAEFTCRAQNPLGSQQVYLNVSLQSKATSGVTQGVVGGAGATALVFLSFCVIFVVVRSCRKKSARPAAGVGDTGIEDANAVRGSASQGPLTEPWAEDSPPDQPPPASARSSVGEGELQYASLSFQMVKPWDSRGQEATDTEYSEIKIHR

O=C(c1ccccn1)N1CCN(c2ccc(-c3cccnc3)nn2)CC1 showed a Percent Effect [1] of -3.31%, a Percent Effect [2] of 11.7% and a Percent Effect [3] of 4.87%. For the same compound, the Percent Effect (Trypanosoma cruzi) was 1.31%, the Percent Effect [4] was 4.11% and the Percent Effect [5] was 21.7%. The Percent Effect (Homo sapiens) was 1.87%, the Percent Effect [6] was 0.966% and the Percent Effect [7] was 10%. It also gave a Percent Effect [8] of -7.95%.
COCCN1CCN(Cc2cccc(C(N)=O)c2)CC1C (stereo not given) gave a Percent Effect [1] of -2.01%, a Percent Effect [2] of 29.3% and a Percent Effect [3] of -8.56%. For the same compound, the Percent Effect (Trypanosoma cruzi) was 2.81%, the Percent Effect [4] was -2.66% and the Percent Effect [5] was 17.6%. For the same compound, the Percent Effect (Homo sapiens) was 16.2%, the Percent Effect [6] was 2.63% and the Percent Effect [7] was 12.8%. It also gave a Percent Effect [8] of -19.1%.
In the case of CCn1ccnc1CN1CCN(CC(O)Cn2cccn2)CC1 (stereo not given), the Percent Effect [1] is reported as -5.85%, the Percent Effect [2] is reported as 0% and the Percent Effect [3] is reported as -2.48%. It also gave a Percent Effect (Trypanosoma cruzi) of -1.97%, a Percent Effect [4] of -4.51% and a Percent Effect [5] of 11%. The Percent Effect (Homo sapiens) was 18.6%, the Percent Effect [6] was -0.478% and the Percent Effect [7] was 6.02%. For the same compound, the Percent Effect [8] was 1.41%.
Compound CCC1CN(C(=O)c2ccc(Cl)cc2O)CCN1C(C)C (stereo not given) has a Percent Effect [1] of -4.41%, a Percent Effect [2] of 2.7% and a Percent Effect [3] of 8.13%. The Percent Effect (Trypanosoma cruzi) was 6.5%, the Percent Effect [4] was 11.5% and the Percent Effect [5] was 6.34%. The Percent Effect (Homo sapiens) was 12.9%, the Percent Effect [6] was 4.79% and the Percent Effect [7] was 9.76%. The Percent Effect [8] was -3.73%.
O=C(Nc1nccs1)NC1CCN(Cc2ccccc2)C1 (stereo not given) was tested, and the Percent Effect [1] was 0.43%, the Percent Effect [2] was 15.4% and the Percent Effect [3] was -11.5%. The Percent Effect (Trypanosoma cruzi) was 7.04%, the Percent Effect [4] was 4.51% and the Percent Effect [5] was 9.13%. The Percent Effect (Homo sapiens) was -11.6%, the Percent Effect [6] was 6.22% and the Percent Effect [7] was 22.9%. It also gave a Percent Effect [8] of 1.47%.
For CN(c1ccncn1)C1CC2(CCN(C(=O)c3ccsc3)C2)C1 (stereo not given), the Percent Effect [1] was -2.12%, the Percent Effect [2] was 22.7% and the Percent Effect [3] was 0.226%. The Percent Effect (Trypanosoma cruzi) was 3.55%, the Percent Effect [4] was -4.42% and the Percent Effect [5] was 17.2%. It also gave a Percent Effect (Homo sapiens) of 11.8%, a Percent Effect [6] of 0% and a Percent Effect [7] of 17.5%. For the same compound, the Percent Effect [8] was -21.9%.
CCC(NC(N)=O)c1ccccc1OCC(=O)N1CCCC1 (stereo not given) showed a Percent Effect [1] of -1.4%, a Percent Effect [2] of 10.3% and a Percent Effect [3] of -13.8%. It also gave a Percent Effect (Trypanosoma cruzi) of -4.41%, a Percent Effect [4] of -4.92% and a Percent Effect [5] of 9.81%. It also gave a Percent Effect (Homo sapiens) of 16.9%, a Percent Effect [6] of 5.26% and a Percent Effect [7] of 18.1%. It also gave a Percent Effect [8] of -6%.
Compound CCc1cc(C(=O)N2CCC(Nc3ccc(C)nn3)CC2)sc1C has a Percent Effect [1] of -4.07%, a Percent Effect [2] of 10.7% and a Percent Effect [3] of -0.268%. For the same compound, the Percent Effect (Trypanosoma cruzi) was 3.61%, the Percent Effect [4] was -4.88% and the Percent Effect [5] was 2.8%. It also gave a Percent Effect (Homo sapiens) of 4.58%, a Percent Effect [6] of 5.79% and a Percent Effect [7] of 7.69%. The Percent Effect [8] was -9.15%.
Cc1nc(C)n(CC2CN(CCCOc3ccccc3C)CCO2)n1 (stereo not given) was tested, and the Percent Effect [1] was -2.1%, the Percent Effect [2] was -2.67% and the Percent Effect [3] was -2.65%. For the same compound, the Percent Effect (Trypanosoma cruzi) was 1.61%, the Percent Effect [4] was 2.66% and the Percent Effect [5] was 0.763%. For the same compound, the Percent Effect (Homo sapiens) was 7.57%, the Percent Effect [6] was -0.526% and the Percent Effect [7] was -7.69%. It also gave a Percent Effect [8] of -5.97%.
CCN1C(=O)CCCC12CCCN(C(=O)c1conc1C)C2 (stereo not given) was tested, and the Percent Effect [1] was -1.85%, the Percent Effect [2] was 3.9% and the Percent Effect [3] was -5.23%. It also gave a Percent Effect (Trypanosoma cruzi) of -3.75%, a Percent Effect [4] of -0.457% and a Percent Effect [5] of 5.75%. For the same compound, the Percent Effect (Homo sapiens) was 14%, the Percent Effect [6] was -4.83% and the Percent Effect [7] was -5%. It also gave a Percent Effect [8] of -2.52%.
Work on COc1c(CNC2CCc3cc(F)ccc32)c(C)nn1C (stereo not given) yielded a Percent Effect [1] of -0.933%, a Percent Effect [2] of 7.79% and a Percent Effect [3] of 8.9%. The Percent Effect (Trypanosoma cruzi) was -0.187%, the Percent Effect [4] was 5.94% and the Percent Effect [5] was -1.23%. It also gave a Percent Effect (Homo sapiens) of -9.97%, a Percent Effect [6] of 3.92% and a Percent Effect [7] of 9.41%. The Percent Effect [8] was -0.439%.
Work on CCOc1ccc2[nH]c(=O)c(CN3CCC(O)CC3)cc2c1 yielded a Percent Effect [1] of -8.45%, a Percent Effect [2] of 5.41% and a Percent Effect [3] of 3.7%. The Percent Effect (Trypanosoma cruzi) was 3.4%, the Percent Effect [4] was -1.75% and the Percent Effect [5] was 3.77%. For the same compound, the Percent Effect (Homo sapiens) was -4.92%, the Percent Effect [6] was 9.04% and the Percent Effect [7] was 21.9%. The Percent Effect [8] was -0.516%.
CC(C)c1cc(C(=O)N(C)Cc2cccc3ncccc23)n(C)n1 was tested, and the Percent Effect [1] was -3.2%, the Percent Effect [2] was 12% and the Percent Effect [3] was 13.8%. It also gave a Percent Effect (Trypanosoma cruzi) of 0.986%, a Percent Effect [4] of -1.77% and a Percent Effect [5] of 13.1%. It also gave a Percent Effect (Homo sapiens) of 36.7%, a Percent Effect [6] of 3.17% and a Percent Effect [7] of 12.5%. It also gave a Percent Effect [8] of -26%.
Work on Cc1ccccc1-c1noc(CN2CCn3c(nnc3C3CC3)C2)n1 yielded a Percent Effect [1] of -6.21%, a Percent Effect [2] of -25.6% and a Percent Effect [3] of -13.3%. It also gave a Percent Effect (Trypanosoma cruzi) of -3.1%, a Percent Effect [4] of -0.41% and a Percent Effect [5] of 5.21%. The Percent Effect (Homo sapiens) was 15.8%, the Percent Effect [6] was 0.478% and the Percent Effect [7] was 1.21%. For the same compound, the Percent Effect [8] was -7.86%.
